PubChem BioAssay (EPA / NIEHS)
Values joined by “and” are separate entries in the source; they are usually repeats but may differ in a detail not shown here. Equal values may be shown once. Where a structure was tested more than once in an assay, its records may differ in their call. Active and inactive are the calls of the source. The calls were made as follows: active = hit-call score of the fitted dose curve at least 0.9, where 1 is the maximum; inactive = score below 0.9.

Columns and labels:
[1] = read-out: Vascular cell adhesion molecule 1 (VCAM1), VCAM1 (gene 7412); assay: BSK_CASM3C_VCAM1: BioMAP Diversity Plus: CASM3C Assay for Vascular cell adhesion molecule 1 (VCAM1) Biomarker Activity (AID 2283055); details: primary human coronary artery smooth muscle cells; actives raise or lower the signal;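 also: VCAM-1 protein level quantified by ELISA on the cells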
[2] = read-out: Collagen III, COL3A1 (gene 1281); assay: BSK_hDFCGF_CollagenIII: BioMAP Diversity Plus: hDFCGF Assay for Collagen III Biomarker Activity (AID 2283056); details: primary human foreskin fibroblasts; actives raise or lower the signal
Method in brief: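 Human foreskin primary fibroblasts were exposed to test chemicals for 24 h, after which collagen III was quantified by ELISA. Activity was fitted bidirectionally against DMSO as negative control and baseline.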

[3] = read-out: Epidermal growth factor receptor (EGFR), EGFR (gene 1956); assay: BSK_hDFCGF_EGFR: BioMAP Diversity Plus: hDFCGF Assay for Epidermal growth factor receptor (EGFR) Biomarker Activity (AID 2283057); details: primary human foreskin fibroblasts; actives raise or lower the signal
Method in brief: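 Dosing human primary skin fibroblasts, then measuring surface EGFR by ELISA at 24 h, gives the endpoint; gains and losses relative to DMSO were fitted in both directions.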

[4] = read-out: Interleukin-8 (IL8), CXCL8 (gene 3576); assay: BSK_hDFCGF_IL8: BioMAP Diversity Plus: hDFCGF Assay for Interleukin-8 (IL8) Biomarker Activity (AID 2283058); details: primary human foreskin fibroblasts; actives raise or lower the signal
Method in brief: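 hDFCGF human dermal fibroblasts; 24 h chemical exposure; IL-8 by ELISA; bidirectional curve fit vs DMSO baseline; gain or loss of signal scored.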

[5] = BSK_hDFCGF_Proliferation: Cell Proliferation Assessment in the BioMAP Diversity Plus: hDFCGF Assay (AID 2283059); details: primary human foreskin fibroblasts;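 also: curves fitted for both rise and fall of signal versus DMSO baseline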
Method in brief: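 Sub-confluent human foreskin fibroblast cultures receive test chemical […]. Relative cell number is quantified by sulforhodamine B staining (0.1%, after 10% TCA fixation) at 560 nm, with bidirectional fitting referenced to DMSO.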

[6] = read-out: Macrophage colony-stimulating factor (MCSF), CSF1 (gene 1435); assay: BSK_hDFCGF_MCSF: BioMAP Diversity Plus: hDFCGF Assay for Macrophage colony-stimulating factor (MCSF) Biomarker Activity (AID 2283060); details: primary human foreskin fibroblasts; actives raise or lower the signal
Method in brief: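 Human foreskin primary fibroblasts were treated with test chemical for 24 h, and M-CSF was then measured by ELISA. Data were fitted bidirectionally against DMSO as the negative control and activity baseline.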

[7] = BSK_hDFCGF_SRB: Viability Assessment in the BioMAP Diversity Plus: hDFCGF Assay (AID 2283061); details: primary human foreskin fibroblasts;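 also: cells exposed to compound for 24 h before the read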
Method in brief: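 Human foreskin primary fibroblasts were treated with compound and assessed 24 h after dosing. Total protein was measured by sulforhodamine B staining (0.1% SRB after 10% TCA fixation, 560 nm read) as a cytotoxicity marker, with bidirectional fitting against DMSO baseline.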

[8] = read-out: TIMP metallopeptidase inhibitor 1 (TIMP1), TIMP1 (gene 7076); assay: BSK_hDFCGF_TIMP1: BioMAP Diversity Plus: hDFCGF Assay for TIMP metallopeptidase inhibitor 1 (TIMP1) Biomarker Activity (AID 2283062); details: primary human foreskin fibroblasts; actives raise or lower the signal
Method in brief: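 Primary human foreskin fibroblasts in the hDFCGF system were dosed with compound for 24 h, then TIMP-1 was measured by ELISA. Activity was fitted bidirectionally relative to DMSO control; parallel SRB staining assessed cytotoxicity.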

[9] = read-out: Matrix Metallopeptidase 1 (MMP1), MMP1 (gene 4312); assay: BSK_hDFCGF_MMP1: BioMAP Diversity Plus: hDFCGF Assay for Matrix Metallopeptidase 1 (MMP1) Biomarker Activity (AID 2283064); details: primary human foreskin fibroblasts; actives raise or lower the signal
Method in brief: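 Human foreskin fibroblasts exposed to chemical for 24 h; MMP1 detected by ELISA, with DMSO as baseline for bidirectional fitting.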

[10] = read-out: Monokine induced gamma interferon (MIG), CXCL9 (gene 4283); assay: BSK_hDFCGF_MIG: BioMAP Diversity Plus: hDFCGF Assay for Monokine induced gamma interferon (MIG) Biomarker Activity (AID 2283063); details: primary human foreskin fibroblasts; actives raise or lower the signal
Method in brief: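 ELISA read-out of MIG from primary human dermal fibroblasts 24 h post-dosing. Gain or loss of signal fitted bidirectionally, DMSO as baseline.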

Measured: AC50

CCOC(=O)COc1ccc2c(c1)CC(NCC(O)c1cccc(Cl)c1)CC2 (configuration not stated)
inactive: [1]
active: [2] 30.6 µM | [3] 33.4 µM | [4] 32.1 µM | [5] 9.71 µM | [6] 14.6 µM | [7] 26.9 µM | [8] 28.8 µM | [9] 33.9 µM

COCCOc1cc2cc(C(=O)NC3CCN(C(C)C)CC3)n(CC(=O)Nc3ccc(Cl)cn3)c2cn1
inactive: all assays above

Cc1ccc(O)cc1
inactive: all assays above

O=C(O)c1cc(N=Nc2ccc(S(=O)(=O)Nc3ccccn3)cc2)ccc1O
inactive: all assays above

Cn1cnc([N+](=O)[O-])c1Sc1ncnc2nc[nH]c12
inactive: [1] | [2] | [3] | [4] | [5] | [6] | [8] | [10] | [9]
active: [1] 15.6 µM and 8.5 µM | [2] 4.26 µM | [5] 19.9 µM | [6] 7.13 µM and 9.58 µM

CCC(C)(C)C(=O)O[C@H]1C[C@@H](C)C=C2C=C[C@H](C)[C@H](CC[C@@H]3C[C@@H](O)CC(=O)O3)[C@H]21
inactive: [3] | [10]
active: [1] 29.8 µM | [2] 33.3 µM | [4] 29.5 µM | [5] 13.9 µM | [6] 26.3 µM | [7] 25.8 µM | [8] 34.2 µM

Nc1cccc(N)c1
active: [5] 0.148 µM
not listed: [10]
inactive: all other assays above

Cc1ccc(C)c(O)c1
inactive: all assays above

CCOCCOCCOCCO
inactive: all assays above

CC(C)=CCC/C(C)=C/CO
not listed: [10]
inactive: all other assays above

CC(C)c1cccc(C(C)C)c1N1C(=O)c2ccc(O)cc2C1=O
inactive: [2] | [3] | [4] | [9]
active: [1] 16.9 µM | [5] 9.91 µM | [6] 14.7 µM | [7] 14.9 µM | [8] 5.39 µM | [10] 31.9 µM

Cc1[nH]cnc1C[C@H]1CCc2c(C)c3ccccc3n2C1=O
active: [2] 19.2 µM | [5] 21.9 µM
inactive: all other assays above

Oc1ccc2c(c1)-c1ccccc1C2
active: [5] 29.8 µM
inactive: all other assays above

O=c1[nH]c2ccc(S(=O)CCN3CCC(Cc4ccc(F)cc4)CC3)cc2o1 (configuration not stated)
active: [2] 13.9 µM | [5] 4.49 µM
inactive: all other assays above

COc1ccc2sc(C(=O)Nc3nnn[nH]3)c(OC(C)C)c2c1
inactive: [1]
active: [2] 5.42 µM | [3] 8.61 µM | [4] 20.5 µM | [5] 12.1 µM | [6] 11.4 µM | [7] 10.3 µM | [8] 7.77 µM | [10] 15.5 µM | [9] 13.9 µM

CC(C)CCCCCCOC(=O)c1ccc(C(=O)OCCCCCCC(C)C)c(C(=O)OCCCCCCC(C)C)c1
not listed: [10]
inactive: all other assays above

CCCN(C1CCN(C(=O)C2CCNCC2)CC1)[C@@H]1CCc2ccc(OC)cc2C1
inactive: all assays above

O=C(O)CC(O)C(=O)O (configuration not stated)
inactive: all assays above

CC[C@H]1CC[C@H](NCc2cc3c(cc2OC)[C@H]2C[C@H]2C(=O)N3C)[C@H](c2ccccc2)N1
active: [2] 1.57 µM | [5] 20 µM
inactive: all other assays above

CC1(C)C(=O)N(Br)C(=O)N1Br
inactive: all assays above

O=C(NS(=O)(=O)/C=C/c1ccccc1)c1ccc(F)cc1Cl
active: [5] 12.9 µM
inactive: all other assays above

CC(C)(O)c1coc(S(=O)(=O)NC(=O)Nc2c3c(cc4c2CCC4)CCC3)c1
inactive: all assays above

Cc1c(-c2cccnc2)c2ccccc2n1CCCCC(=O)O
inactive: all assays above

C1N2CN3CN1CN(C2)C3
inactive: all assays above

CC[C@H]1OC(=O)[C@H](C)[C@@H](O[C@H]2C[C@@](C)(OC)[C@@H](O)[C@H](C)O2)[C@H](C)[C@@H](O[C@@H]2O[C@H](C)C[C@H](N(C)C)[C@H]2O)[C@](C)(O)C[C@@H](C)C(=O)[C@H](C)[C@@H](O)[C@]1(C)O
inactive: all assays above

CCN(C(=O)c1cc(C)cc(OC[C@H](C)Nc2ccncc2)c1)C(C)C
inactive: all assays above

COCCOCCOCCOC
inactive: all assays above

CCCCCCCCO
inactive: all assays above

CCOC(=O)CC(CC(=O)OCC)(OC(C)=O)C(=O)OCC
inactive: all assays above

CC(C)=CCC/C(C)=C\CO
active: [5] 0.171 µM
not listed: [10]
inactive: all other assays above

COc1cccc(-c2ccc(/C=C\CN3CCCCCC3)cc2Cl)c1
inactive: [1]
active: [2] 12.1 µM | [3] 32.2 µM | [4] 34.1 µM | [5] 3.59 µM | [6] 22.4 µM | [7] 27.2 µM | [8] 29.1 µM | [9] 34.4 µM

CCn1nc(Cc2ccccc2)cc1C1CCN(C[C@H]2C[C@H](N(C)[C@@H](C(=O)O)C(C)C)C[C@@H]2c2cccc(F)c2)CC1
active: [5] 12.9 µM
not listed: [10]
inactive: all other assays above

O=P(OC(CCl)CCl)(OC(CCl)CCl)OC(CCl)CCl
active: [2] 12 µM | [5] 16.2 µM
not listed: [7]
inactive: all other assays above

O=c1n(CC2CO2)c(=O)n(CC2CO2)c(=O)n1CC1CO1 (configuration not stated)
active: [1] 18.6 µM | [2] 6.71 µM | [3] 30.7 µM | [5] 4.36 µM | [6] 20 µM | [10] 15.5 µM
inactive: [4] | [8]

NC(=O)NO
not listed: [7]
inactive: all other assays above

C=CCCCCCCCCC(=O)O
not listed: [7]
inactive: all other assays above

CC1=CC(=O)CC(C)(C)C1
not listed: [10]
inactive: all other assays above

CC(C)CCCCCCCOC(=O)CCCCC(=O)OCCCCCCCC(C)C
not listed: [10]
inactive: all other assays above

CCOC(=O)c1ccc(C2CCC(NC[C@H](O)COc3ccc(O)c(NS(C)(=O)=O)c3)CC2)cc1 (some centres not stated)
active: [1] 18.7 µM | [2] 13.4 µM | [3] 6.27 µM | [4] 27.2 µM | [5] 1.75 µM | [6] 10.2 µM | [8] 13.4 µM | [10] 24.7 µM | [9] 15.7 µM
